# Results from PubChem BioAssay AID485294 (National Center for Advancing Translational Sciences (NCATS), 2010).
# In all, about 370,000 compounds went through this assay and about 150 (0.041%) were called active. Entries that show only a call come without a potency. Roughly 14% stayed inconclusive and do not appear here. The call rests on the fitted dose curve; in most records, active means well fitted inhibition curve with a large enough effect; inconclusive means small, poorly fitted or top-dose-only effect; inactive means flat fitted curve, though single readings scatter. Many of the other results were omitted from the sample, so actives are more common in it than they were.
# Target: Beta-lactamase (Escherichia coli (strain K12)) (UniProt P00811)
# Sequence (P00811 whole entry, looked up): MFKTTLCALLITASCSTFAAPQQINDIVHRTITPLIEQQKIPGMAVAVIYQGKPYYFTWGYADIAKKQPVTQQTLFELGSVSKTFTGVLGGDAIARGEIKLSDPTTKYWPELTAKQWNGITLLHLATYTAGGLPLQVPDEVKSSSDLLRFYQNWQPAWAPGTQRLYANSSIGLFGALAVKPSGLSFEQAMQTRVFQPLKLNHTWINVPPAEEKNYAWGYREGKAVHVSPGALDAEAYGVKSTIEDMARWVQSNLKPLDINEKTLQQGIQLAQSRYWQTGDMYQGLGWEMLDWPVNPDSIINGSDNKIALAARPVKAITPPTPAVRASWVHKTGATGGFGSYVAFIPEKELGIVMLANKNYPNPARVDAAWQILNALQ
# Assay: qHTS Inhibitors of AmpC Beta-Lactamase (assay with detergent); further: nearly all actives have a fitted effect of over 25% in size
# Settings: AmpC hydrolysis of nitrocefin, absorbance 480 nm, 0.01% Triton; series mostly up to 114 µM
# Method: NIH Molecular Libraries Probe Production Network [MLPCN] NIH Chemical Genomics Center [NCGC] Assay Provider: Professor Brian Shoichet, UCSF Assay Overview: This aggregation profiling approach exploits the sensitivity of aggregate formation to detergent. Inhibition of b-lactamase is measured in the presence and absence of 0.01% Triton X-100. This particular assay had the prescence of 0.01% Triton X-100. See Pubchem assay "Promiscuous and Specific Inhibitors of AmpC Beta-Lactamase (assay without detergent)" for related screen. Compounds that inhibit only in the absence of detergent are considered likely promiscuous aggregators. A screen of 1,030 compounds was performed in Brian Shoichet's lab in 96-well format. AmpC activity was measured by following the absorbance at 480 nm. Nitrocefin is a chromogenic substrate: while nitrocefin is yellow (lmax 390 nm), the product of its hydrolysis is red (lmax 486 nm, 17,000 M-1). AmpC beta lactamase was provided by Shoichet Lab, UCSF.
# Buffer: 20 mM phosphate buffer, pH 7.0 Triton X-100: No Detergent screen: 0.0001%, Detergent screen: 0.01%. Reagents/Controls: Buffer in columns 3 and 4 as negative control (no enzyme). 5.3 nM AmpC in columns 1, 2, 5-48. Titration of UCSF compound 9 control (from 10 mM, then 1:2) pin-transferred to column 2. Column 1 is neutral (100% activity). Assay Steps: Six uL of reagents were dispensed to 1536-well Greiner black clear bottom plates. Compounds and controls (23 nL) were transferred via Kalypsys PinTool. The plates were incubated for 15 min at room temperature, and then 2 uL of 800 uM solution of nitrocefin was added to start the reaction. The plates were immediately transferred to and read every 20 seconds for 4 min on ViewLux (Perkin-Elmer) High-throughput CCD imager using 480 nm absorbance protocol. During dispense, reagent bottles were kept submerged into 4 deg C water bath. Keywords: NIH Roadmap, MLSCN, MLI, MLSMR, qHTS, NCGC, AmpC Beta-Lactamase, Aggregation
# Potency means the concentration at half of the fitted maximal effect.
row,SMILES,Potency
1,CCOC(=O)c1ccc(NC(=O)C2CCN(S(=O)(=O)c3ccc4c(c3)CCCC(=O)N4)CC2)cc1,inactive
2,CC1CCN(S(=O)(=O)c2ccc3c(c2)N(CC(=O)NCCc2ccccc2)C(=O)CO3)CC1,inactive
3,COc1ccc(-c2nc3sc(CCNC(=O)C(C)(C)C)c(C)n3n2)cc1,inactive
4,Cc1nn(C(=O)c2c(F)cccc2F)c(C)c1S(=O)(=O)N1CCOCC1,inactive
5,CCc1ccc(N2C(=O)CN(S(=O)(=O)CC)CC2(C)C(=O)NC2CCCCC2)cc1 (stereo unspecified),inactive
6,CC(C)(C)c1ccc(C(=O)NCC(c2ccc(Cl)cc2)N2CCOCC2)cc1 (stereo unspecified),inactive
7,CCOc1ccc(Nc2c(S(=O)(=O)c3ccccc3)cnc3ccccc23)cc1,inactive
8,Cc1ccc(C)c(N2CCN(CCCNC(=O)Nc3ccc(Cl)cc3)CC2)c1,inactive
9,Cn1c(C(=O)Nc2cccc(C(F)(F)F)c2)cc2c(=O)n3ccccc3nc21,inactive
10,CCc1ccccc1NC(=O)CSc1nnc([C@@H](NC(=O)OC(C)(C)C)C(C)C)o1,inactive
11,O=C(CCS(=O)(=O)c1ccccc1)N(Cc1cccnc1)c1nc2c(F)cccc2s1,inactive
12,CCOC(=O)c1nnn(CC(=O)NC(=O)Nc2ccccc2F)c1C(=O)OCC,inactive
13,COC(=O)c1c(NC(=O)c2cc(=O)c3c(C)cc(C)cc3o2)sc2c1CCCC2,inactive
14,CC(Oc1ccccc1F)C(=O)NN (stereo unspecified),79.4 µM (active)
15,CCc1cc2c(cc3c(=O)n(CC(=O)NCCc4ccc(OC)c(OC)c4)ncn32)s1,inactive
16,CCCCn1cc(S(=O)(=O)c2ccc(OCC)cc2)c(=O)c2cc(OC)c(OC)cc21,inactive
17,CCOc1ccc(CNC(=O)Cn2cc3c(n2)-c2c(oc(C(=O)N4CCCC4)c2C)CC3)cc1,inactive
18,COc1ccc(OCCCn2c(C3CC(=O)N(c4ccc(F)cc4)C3)nc3ccccc32)cc1 (stereo unspecified),inactive
19,CCc1cccc(C)c1Nc1c(-c2ccc(N(C)C)cc2)nc2ncccn12,inactive
20,Cc1ccccc1CNC(=O)Cn1c(C)c2cnn(-c3ccccc3)c(=O)c2c1C,inactive
21,CC(C)Sc1nnc([C@H](Cc2ccccc2)NC(=O)OC(C)(C)C)o1,inactive
22,Cc1ccc2nc(-c3ccc(C)c(NC(=O)Cc4ccccc4)c3)oc2c1,inactive
23,Cc1csc2nc(COC(=O)c3ccccc3NC(=O)c3ccccc3Cl)cc(=O)n12,inactive
24,CCOc1ccc(C(=O)/C=C/c2cn(CC(O)CN3CCCCCC3)c3ccccc23)cc1 (stereo unspecified),inactive
25,COc1ccc(N2CCN(C(=O)C3CCCN(C(=O)c4cc5sccc5n4C)C3)CC2)cc1 (stereo unspecified),inactive
26,Cc1ccc(Nc2c(-c3ccc(N(C)C)cc3)nc3nc[nH]n23)cc1,inactive
